# Whole data set: some 2,900 compounds, median “NF-kB SEAP reporter activity, fold change vs agonist alone” near 0.99, cut for the highest 2% near 2.6. The full list was thinned out, with the highest values kept by preference.
# Columns and labels:
# RAW-Dual [1] = assay: NF-kB SEAP reporter activity, fold change vs agonist alone; cytotoxicity flag (confluency mask): not cytotoxic; higher = enhanced NF-kB activity
# How it was run: (§1)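 RAW-Dual macrophages were seeded in DMEM at 50,000 cells/well in 384-well plates, given 50 nL of library stock by pin tool, and given a PRR agonist 1 h later. Plates were held at 37 °C, 5% CO2 for 20 hours, after which supernatant was read for IRF by QuantiLuc luminescence and for NF-κB by QuantiBlue absorbance at 620 nm. Reporter activity is expressed as fold change over wells that received agonist alone. A well was called cytotoxic when IncuCyte confluency fell below 70% of agonist controls in both mask sets.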
# RAW-Dual [2] = assay: NF-kB SEAP reporter activity, fold change vs agonist alone; higher = enhanced NF-kB activity; details: library stock concentration (final ~1000-fold dilution): 10 mM, cytotoxicity flag (confluency mask): not cytotoxic
# How it was run: as §1
# [3] = agonist: ODN 1826 (TLR9) 0.5 ug/mL
# [4] = agonist: Pam2CSK4 (TLR2/6) 0.1 ug/mL
# [5] = agonist: Pam3CSK4 (TLR2/1) 0.1 ug/mL
compound,measurement,setting,value
COc1cc(CCC(=O)CC(O)CCc2ccc(O)c(OC)c2)ccc1O (centres undefined) (library stock concentration (final ~1000-fold dilution): 10 mM),NF-kB SEAP reporter activity,RAW-Dual [1]; agonist: LPS (TLR4) 0.1 ug/mL,1.4
same,NF-kB SEAP reporter activity,RAW-Dual [1]; [3],1.07
same,NF-kB SEAP reporter activity,RAW-Dual [1]; [4],0.979
same,NF-kB SEAP reporter activity,RAW-Dual [1]; [5],1.25
COc1cc(CCC(=O)CC(O)CCc2ccc(O)c(OC)c2)ccc1O (centres undefined),NF-kB SEAP reporter activity,RAW-Dual [2]; agonist: Imiquimod (TLR7) […],1.04
same,NF-kB SEAP reporter activity,RAW-Dual [2]; agonist: MPLA (TLR4) […],1.1
COC(=O)C1=C(C)NC(C)=C(C(=O)OC2CCCN(Cc3ccccc3)C2)C1c1cccc([N+](=O)[O-])c1.Cl (centres undefined) (library stock concentration (final ~1000-fold dilution): 10 mM),NF-kB SEAP reporter activity,RAW-Dual [1]; agonist: LPS (TLR4) 0.1 ug/mL,1.22
same,NF-kB SEAP reporter activity,RAW-Dual [1]; [3],0.381
same,NF-kB SEAP reporter activity,RAW-Dual [1]; [4],0.365
same,NF-kB SEAP reporter activity,RAW-Dual [1]; [5],0.368
COC(=O)C1=C(C)NC(C)=C(C(=O)OC2CCCN(Cc3ccccc3)C2)C1c1cccc([N+](=O)[O-])c1.Cl (centres undefined),NF-kB SEAP reporter activity,RAW-Dual [2]; agonist: Imiquimod (TLR7) […],0.718
same,NF-kB SEAP reporter activity,RAW-Dual [2]; agonist: MPLA (TLR4) […],0.978
OCCn1cc(-c2ccc3c(c2)CC/C3=N\O)c(-c2ccncc2)n1 (library stock concentration (final ~1000-fold dilution): 10 mM),NF-kB SEAP reporter activity,RAW-Dual [1]; agonist: LPS (TLR4) 0.1 ug/mL,2.47
same,NF-kB SEAP reporter activity,RAW-Dual [1]; [3],1.5
same,NF-kB SEAP reporter activity,RAW-Dual [1]; [4],1.34
same,NF-kB SEAP reporter activity,RAW-Dual [1]; [5],2.22
CN(C)CCOc1ccc(-c2nc(-c3ccncc3)c(-c3ccc4c(c3)CC/C4=N\O)[nH]2)cc1 (library stock concentration (final ~1000-fold dilution): 10 mM),NF-kB SEAP reporter activity,RAW-Dual [1]; agonist: LPS (TLR4) 0.1 ug/mL,5
same,NF-kB SEAP reporter activity,RAW-Dual [1]; [3],0.964
same,NF-kB SEAP reporter activity,RAW-Dual [1]; [4],1.49
same,NF-kB SEAP reporter activity,RAW-Dual [1]; [5],0.882
CN(C)CCOc1ccc(-c2nc(-c3ccncc3)c(-c3ccc4c(c3)CC/C4=N\O)[nH]2)cc1,NF-kB SEAP reporter activity,RAW-Dual [2]; agonist: Imiquimod (TLR7) […],0.946
same,NF-kB SEAP reporter activity,RAW-Dual [2]; agonist: MPLA (TLR4) […],1.02
CS(=O)(=O)c1ccc(Oc2cc(F)cc(C#N)c2)c2c1C(O)C(F)(F)C2 (centres undefined),NF-kB SEAP reporter activity,RAW-Dual [2]; agonist: Imiquimod (TLR7) […],1.03
same,NF-kB SEAP reporter activity,RAW-Dual [2]; agonist: MPLA (TLR4) […],1.16
COc1ccccc1N1CCN(CC(O)COc2cccc3ccccc23)CC1.Cl.Cl (centres undefined),NF-kB SEAP reporter activity,RAW-Dual [2]; agonist: Imiquimod (TLR7) […],1.01
same,NF-kB SEAP reporter activity,RAW-Dual [2]; agonist: MPLA (TLR4) […],0.766
COc1ccccc1N1CCN(CC(O)COc2cccc3ccccc23)CC1.Cl.Cl (centres undefined) (library stock concentration (final ~1000-fold dilution): 10 mM),NF-kB SEAP reporter activity,RAW-Dual [1]; agonist: LPS (TLR4) 0.1 ug/mL,0.815
same,NF-kB SEAP reporter activity,RAW-Dual [1]; [3],0.929
same,NF-kB SEAP reporter activity,RAW-Dual [1]; [4],0.819
same,NF-kB SEAP reporter activity,RAW-Dual [1]; [5],0.805
CS(=O)(=O)c1ccc(Oc2cc(F)cc(C#N)c2)c2c1C(O)C(F)(F)C2 (centres undefined) (library stock concentration (final ~1000-fold dilution): 10 mM),NF-kB SEAP reporter activity,RAW-Dual [1]; agonist: LPS (TLR4) 0.1 ug/mL,1.07
same,NF-kB SEAP reporter activity,RAW-Dual [1]; [3],1.35
same,NF-kB SEAP reporter activity,RAW-Dual [1]; [4],1.01
same,NF-kB SEAP reporter activity,RAW-Dual [1]; [5],1.2
COc1ccc(CCNCC(O)COc2cccc(C)c2)cc1OC.Cl (centres undefined) (library stock concentration (final ~1000-fold dilution): 10 mM),NF-kB SEAP reporter activity,RAW-Dual [1]; agonist: LPS (TLR4) 0.1 ug/mL,1.02
same,NF-kB SEAP reporter activity,RAW-Dual [1]; [3],0.846
same,NF-kB SEAP reporter activity,RAW-Dual [1]; [4],0.999
same,NF-kB SEAP reporter activity,RAW-Dual [1]; [5],1.08
CCCCN(Cc1ccc(C(=O)NO)cc1)C(=O)Nc1ccccc1,NF-kB SEAP reporter activity,RAW-Dual [2]; agonist: Imiquimod (TLR7) […],1.52
same,NF-kB SEAP reporter activity,RAW-Dual [2]; agonist: MPLA (TLR4) […],2.9
OCCn1cc(-c2ccc3c(c2)CC/C3=N\O)c(-c2ccncc2)n1,NF-kB SEAP reporter activity,RAW-Dual [2]; agonist: Imiquimod (TLR7) […],1.65
same,NF-kB SEAP reporter activity,RAW-Dual [2]; agonist: MPLA (TLR4) […],1.57
COc1ccc(CCNCC(O)COc2cccc(C)c2)cc1OC.Cl (centres undefined),NF-kB SEAP reporter activity,RAW-Dual [2]; agonist: MPLA (TLR4) […],1.06
CCCCN(Cc1ccc(C(=O)NO)cc1)C(=O)Nc1ccccc1 (library stock concentration (final ~1000-fold dilution): 10 mM),NF-kB SEAP reporter activity,RAW-Dual [1]; agonist: LPS (TLR4) 0.1 ug/mL,6.63
same,NF-kB SEAP reporter activity,RAW-Dual [1]; [3],2.5
same,NF-kB SEAP reporter activity,RAW-Dual [1]; [4],1.18
same,NF-kB SEAP reporter activity,RAW-Dual [1]; [5],1.73
O=C(NO)c1ccc(CC(=O)N(CCO)c2ccccc2)cc1,NF-kB SEAP reporter activity,RAW-Dual [2]; agonist: Imiquimod (TLR7) […],1.15
same,NF-kB SEAP reporter activity,RAW-Dual [2]; agonist: MPLA (TLR4) […],1.79
